Assay results: PubChem BioAssay (EPA / NIEHS)
Inconclusive results are not listed. Activity calls are given as the source filed them. Rule for the calls: active = hit-call score of the fitted dose curve at least 0.9, where 1 is the maximum; inconclusive = response in the unintended direction; inactive = score below 0.9.

What follows are compounds tested against human Peroxisome Proliferator-activated Receptor alpha (PPARa), PPARA (gene 5465) (UniProt Q07869) (assay: ATG_PPARa_TRANS: Attagene TRANS-FACTORIAL HepG2 Assay for human Peroxisome Proliferator-activated Receptor alpha (PPARa) (AID 2283001);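 for AC50: potency for gain of reporter signal over DMSO so agonist or activator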).
Method in brief: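 Reporter transcripts quantified by RT-PCR plus capillary electrophoresis after 24 h treatment, fitted upward relative to DMSO. Cells: human HepG2 transiently carrying multiple GAL4-UAS reporter units driven by NR-Gal4 chimeras.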

human Peroxisome Proliferator-activated Receptor alpha (PPARa), PPARA (gene 5465), sequence (Q07869 whole entry, looked up, the tested form may be a part): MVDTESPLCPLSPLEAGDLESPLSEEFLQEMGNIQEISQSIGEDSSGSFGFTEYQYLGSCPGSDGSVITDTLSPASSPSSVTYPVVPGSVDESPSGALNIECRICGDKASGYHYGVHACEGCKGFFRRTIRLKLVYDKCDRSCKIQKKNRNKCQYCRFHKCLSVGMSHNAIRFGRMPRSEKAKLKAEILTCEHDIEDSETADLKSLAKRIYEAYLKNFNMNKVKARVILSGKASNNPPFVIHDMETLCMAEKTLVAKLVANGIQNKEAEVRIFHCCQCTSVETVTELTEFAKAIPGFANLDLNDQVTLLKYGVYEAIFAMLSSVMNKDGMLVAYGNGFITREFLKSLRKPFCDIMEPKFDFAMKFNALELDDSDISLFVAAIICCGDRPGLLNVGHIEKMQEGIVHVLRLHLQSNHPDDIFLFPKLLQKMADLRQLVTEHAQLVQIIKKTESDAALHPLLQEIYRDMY

outcome, inactive:
COCCOCCOCCO
CC/C=C\CCOC(=O)CC
CC(=O)C(C)O (stereo unspecified)
CC(=O)CC(=O)Nc1ccc(C)cc1C
O=C(CS)OCCOC(=O)CS
COc1ccc(CCC(C)=O)cc1
N#Cc1cscn1
ON=C1CCCCC1
O=C(O)CCCCCCCCCCCC(=O)O
CCC(=O)OCCOc1ccccc1
C=C(C)[C@@H]1CC=C(C)C(=O)C1
CCC(C)=O
C#CC(C)(O)CC(C)C (stereo unspecified)
C=C(C#N)C(=O)OCC
COS(=O)(=O)O
CCOC(=O)CC(C)O (stereo unspecified)
CCCN(CCC)S(=O)(=O)c1ccc(C(=O)O)cc1
CC(=O)O[C@@H]1CC2CCC1(C)C2(C)C (stereo partly specified)
CCN(CCC#N)c1ccc(N=Nc2ccc([N+](=O)[O-])cc2)cc1

AC50, active:
CC(C)C[C@H](NC(=O)OCC1c2ccccc2-c2ccccc21)C(=O)O 40 µM
CCCCCCCCCC(C)C=O (stereo unspecified) 27.5 µM
